Most compounds without a hit are left out; they make up all but 2.7% or so of the library.
MsrA inhibitor – inhibits bovine methionine sulfoxide reductase A; purified bovine MsrA, absorbance read-out; inhibition, % at 15.5 µM; 0.75% of 360,000 active; AID 651718;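 also: 0% = vehicle wells with enzyme and 100% = reference inhibitor wells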
MsrA act – bovine methionine sulfoxide reductase A activation; 0.3% of 360,000 active; purified bovine MsrA, absorbance read-out; AID 602163; activation, % at 10.6 µM; in the data active = activation above about 7.5%;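 also: 0% = vehicle and 100% = reference activator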
rCAG RNA binder – r(CAG) repeat RNA binding; TO-PRO-1 dye displacement fluorescence; inhibition, % at 3 µM; 1.3% of 370,000 active; AID 651821;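 active = inhibition above the plate cutoff, the mean of all test compounds on that plate plus 3 SD, cut at about 35% in these data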;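 also: 0% = DMSO alone and 100% = 100 µM mitoxantrone as full dye displacement; higher means more dye released from RNA so lower well fluorescence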
NadD block – inhibitors of Staphylococcus aureus NadD | AID 602399 | 0.78% of 360,000 active | inhibition, % at 20 µM | purified NadD enzyme, colorimetric absorbance read-out; in the data active = inhibition above about 26%
MsrA inh confirm – bovine MsrA inhibition, confirmed; shares compounds with MsrA inhibitor; purified bovine MsrA, absorbance read-out; inhibition, % at 15.5 µM; 41% of 2,300 active; AID 651822;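 also: coupled to thioredoxin reductase with NADPH and selenocystamine and DMSO as substrate; 0% = vehicle only and 100% = full effect of reference inhibitor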
* hit, by the source's call; nt = no result given. Rule as the data show it, unless noted: active = inhibition above about 4.5%; inactive = the rest.

SMILES	MsrA inhibitor	MsrA act	rCAG RNA binder	NadD block	MsrA inh confirm
CC(=O)Oc1ccc(/C=C(\NC(=O)c2ccco2)C(=O)Nc2ccc(C(C)=O)cc2)cc1	3.0	0.4	5.5	0.4	nt
COc1ccc(/C=C/C(=O)c2ccc[nH]2)cc1OC	5.4*	-11.2	-4.5	0.8	4.3
COc1ccc(/C=C/C(=O)c2ccncc2)c2ccccc12	8.3*	0.5	4.0	3.6	-0.6
CCOC(=O)c1c(C)[nH]c(C(=O)COC(=O)[C@H](C)N2C(=O)C3CCCCC3C2=O)c1C (stereo partly specified)	0.8	-0.9	-1.1	0.0	nt
Clc1ccccc1/C=C/C=N/Nc1nc(N2CCOCC2)nc(N2CCOCC2)n1	5.3*	-2.4	-5.3	0.6	3.9
O=S1(=O)c2c(NCc3ccco3)cccc2Oc2ccccc2CN1Cc1cn(Cc2cccc(F)c2)nn1	nt	nt	8.1	nt	nt
Cc1nonc1C(=O)N/N=C/c1ccc(O)cc1O	5.1*	-2.6	-0.6	-0.9	3.5
COc1ccc(/C=C/C(=O)Nc2ccc(C(N)=O)cc2)cc1OC	5.0*	-4.7	2.7	-2.7	5.0*
CCOc1cc2c(cc1O)C(=NO)CC1C2CCC2(C)C(O)CCC12 (stereo unspecified)	0.3	-3.4	0.1	-1.5	nt
COc1ccc(NC(=S)Nc2cccc([N+](=O)[O-])c2)cc1	-0.1	-0.9	2.5	5.2	nt
CSc1ccc(/C=C/C(=O)OCC(=O)NC2CC2)cc1	5.0*	-3.9	1.4	-5.5	3.0
CSc1ccc(/C=C/C(=O)OCC(=O)NC(C)C)cc1	5.5*	-7.3	3.2	-0.8	2.6
C/C(=C\C=C\c1ccccc1)C(=O)c1c(C)cc(C)[nH]c1=O	7.4*	-8.4	-3.4	1.9	5.9*
Cc1[nH]c2ccccc2c1/C=N/NC(N)=S	5.8*	-3.5	0.0	1.1	4.7*
CN(C(=O)CSc1nc2ccccc2n1C)C1CCS(=O)(=O)C1 (stereo unspecified)	-0.4	-1.5	0.6	-5.0	nt
NC(=O)C1CCN(CC(=O)Nc2cccnc2Cl)CC1	1.8	-3.6	-1.3	-13.4	nt
CCc1ccc2[nH]c(=O)c(C(c3nnnn3CC3CCCO3)N3CCCc4ccccc43)cc2c1 (stereo unspecified)	1.0	-1.5	-0.7	6.5	nt
COc1cc(/C=C/C(=O)OCC(=O)c2c(N)n(C)c(=O)n(C)c2=O)ccc1OCC#N	1.4	-2.6	1.4	2.9	nt
O=C(CC1S/C(=N/N=C/c2ccco2)NC1=O)Nc1ccccc1 (stereo unspecified)	5.3*	-3.1	7.7	-1.2	5.3*
OCCCN=c1cc(-c2ccccc2)oc2ccc(Cl)cc12	4.8*	-4.2	6.7	-8.9	4.4
CCN1C[C@@H]2[C@@H]3C(=O)N(C)C(=O)[C@@H]3[C@](CC)(C1=O)N2C(=O)c1ccc(F)cc1	-0.2	-2.4	-0.5	-7.0	nt
CN(C)c1ccc(C=NCC2COc3ccccc3O2)cc1 (stereo unspecified)	5.5*	-5.2	-0.8	-4.0	5.2*
CC1(C)CC(c2nc(-c3ccc([N+](=O)[O-])cc3)cs2)CCO1 (stereo unspecified)	4.8*	-4.3	-4.8	-5.6	1.9
Cc1cc(=O)[nH]c(N/N=C/c2ccc(N(C)C)cc2)n1	7.6*	-4.7	4.2	-4.1	6.2*
COc1ccc(/C=C(\NC(=O)c2ccco2)C(=O)Nc2ccc(C(C)=O)cc2)cc1	5.4*	-9.2	2.6	-0.6	6.2*
SMILES	MsrA inhibitor	MsrA act	rCAG RNA binder	NadD block	MsrA inh confirm
COc1ccnc2c1c(=O)n(Cc1ccc(F)cc1)c(=O)n2C	1.1	-0.4	0.5	3.8	nt
N#C/C(=C(/O)CSc1ccccc1C(=O)O)c1nc2ccccc2s1	7.1*	-4.5	17.4	-2.9	7.1*
Cc1nccc(-c2cccc(NC(=O)Nc3ccc(Cl)cc3)c2)n1	2.8	-3.7	4.4	-9.9	nt
COc1ccc(S(=O)(=O)Nc2cc3c(C(C)=O)c(C)oc3c3ccccc23)cc1	0.3	-0.8	3.6	-0.6	nt
O=C1c2ccccc2C(=O)c2cc(N3CCCCC3)ccc21	-0.2	4.0	3.4	-2.6	nt
CC(C)n1c(O)c(N=NC(=O)Cc2csc(N3CCOCC3)n2)c2ccccc21	1.0	-1.1	-5.8	1.8	nt
O=C(O)c1ccc(-c2ccc(/C=N/Nc3ccc([N+](=O)[O-])cc3)o2)cc1	1.3	-9.8	24.9	1.7	nt
Cc1ccc(/C=N/NC(=O)c2ccncc2)o1	5.7*	-1.6	-0.3	-3.8	4.6*
CC(=O)Nc1cccc(C(=O)Nc2ccccc2C(=O)O)c1	0.6	-12.0	5.8	-2.9	nt
COc1cccc(NC(=O)CN(C)C(=O)c2cc(-c3ccco3)nc3ccccc23)c1	0.8	-3.0	11.5	5.3	nt
Oc1ccc(-c2cnc(-c3ccc(O)cc3)nc2)cc1	1.1	-1.2	7.0	2.3	nt
CCSc1nc(N2CCCCC2)c2c(c1C#N)CCCC2	1.5	0.0	1.7	17.2	nt
CC(=O)OC1COC(n2ccc3cc([N+](=O)[O-])ccc32)C(OC(C)=O)C1OC(C)=O (stereo unspecified)	6.0*	-3.9	-3.4	-5.0	2.9
N#Cc1ccccc1C[C@H](N)C(=O)NC[C@H]1O[C@@H](n2ccc(N)nc2=O)[C@H](O)[C@@H]1O	1.4	-6.2	0.9	-1.8	nt
O=C(NCc1ccc(F)cc1)c1cc(C2CCCN(C(=O)c3ccc4ccccc4c3)C2)on1 (stereo unspecified)	-0.5	-1.6	2.2	-0.6	nt
COc1ccc(/C=C/C2=NNC(=O)CC2)cc1	5.5*	-6.5	-1.9	-3.0	4.7*
Oc1ccc(/C=N\Nc2nncc(-c3ccccc3)n2)cc1	5.8*	-4.5	-1.0	-4.2	2.8
O=C(OC(C(=O)Nc1ccc([N+](=O)[O-])cc1Br)c1ccccc1)c1ccccc1 (stereo unspecified)	0.2	1.6	2.9	-9.0	nt
Cc1nnc(Nc2ccccn2)c2ccccc12	5.5*	-5.7	-4.0	-4.9	1.1
CC(=O)c1ccc(N2CCN(S(=O)(=O)c3c(C)[nH]c(C)c3C(=O)N3CCCCC3)CC2)cc1	1.7	-5.6	-3.5	-1.4	nt
CCCCCc1c(-c2cccc(OC)c2)ncn1CCc1ccccc1OC	21.3*	-1.5	1.2	-2.9	17.5*
CCCc1cc(=O)oc2c3c(cc(OCC(=O)N4CCC(C(=O)O)CC4)c12)OC(C)(C)CC3	5.0*	-3.0	10.6	1.3	1.3
COc1ccc(/C=C/C(=O)NC(=S)NNC(=O)c2cccnc2)cc1	6.0*	-2.5	9.9	2.6	5.2*
CN(C)/N=C/c1ccc(P(c2ccc(/C=N/N(C)C)o2)c2ccc(/C=N/N(C)C)o2)o1	5.4*	-6.5	-7.7	-7.7	4.0
COc1cc(/C=N/Nc2ncnc3sc4c(c23)CCC4)ccc1O	5.5*	-9.3	6.0	4.9	4.1
NS(=O)(=O)c1ccc(N=NN2CCCCC2)cc1	5.3*	-5.0	0.2	-7.0	2.0
CCCCn1cnc2c(Sc3c([N+](=O)[O-])ncn3C)nc(N)nc21	5.2*	-1.9	0.2	2.9	4.3
Cc1cc(/C=C(/C#N)c2nc3ccccc3[nH]2)c(C)n1-c1cc(C(=O)O)cc(C(=O)O)c1	4.9*	-5.0	17.0	6.4	2.6
CCOc1ccccc1N(C)S(=O)(=O)c1ccc2c(c1)CCN2C(=O)CCC(=O)O	0.3	-1.3	5.2	-0.6	nt

From PubChem BioAssay
